Test results: PubChem BioAssay (NCATS)
Values joined by “and” are separate entries in the source; they are usually repeats but may differ in a detail not shown here. Equal entries are not always repeated. Inconclusive results are not listed. Active and inactive are the calls of the source. Unless noted, calls follow the shape of the dose curve; as a rule, active = well fitted curve in the direction sought with a large enough effect; inconclusive = small, poorly fitted or top-dose-only effect, or another doubt; inactive = no such curve, though single readings can be large; an effect the other way counts as inactive or inconclusive.

Experiments:
Papain (Carica papaya) = Papain (Carica papaya) (UniProt P00784); experiment: Primary qHTS assay for inhibitors of the protease papain (AID 1645873);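 also: papain turnover of Z-FR-AMC read as the AMC fluorescence gain over 10 min; % is scaled to controls: 0 for no effect and ±100 for the full control effect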
Papain (Carica papaya), sequence (P00784 whole entry, looked up): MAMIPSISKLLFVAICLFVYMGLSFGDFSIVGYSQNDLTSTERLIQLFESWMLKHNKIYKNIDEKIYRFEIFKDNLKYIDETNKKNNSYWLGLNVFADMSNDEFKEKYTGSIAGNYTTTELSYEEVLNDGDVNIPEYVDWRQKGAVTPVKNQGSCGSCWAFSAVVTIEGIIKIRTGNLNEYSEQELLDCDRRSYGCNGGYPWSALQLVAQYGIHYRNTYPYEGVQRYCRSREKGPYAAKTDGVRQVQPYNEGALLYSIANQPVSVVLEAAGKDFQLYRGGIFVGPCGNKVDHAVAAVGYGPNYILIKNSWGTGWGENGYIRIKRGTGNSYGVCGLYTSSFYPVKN

[1] = target: Catechol O-methyltransferase (Homo sapiens) (UniProt P21964); experiment: Confirmatory Screen for Target Class Profiling of Small Molecule Inhibitors of Methyltransferases (AID 1745852; calls by dose curve; also: potency is read from the fitted curve at half-maximal effect; as to activity change, negative = inhibition: % is scaled to controls: 0 for no effect and ±100 for the full control effect); conditions: MTase-Glo luminescence, SAH detection, recombinant enzyme; measured here: COMT max response; stronger effect = lower value
Catechol O-methyltransferase (Homo sapiens), sequence (P21964 whole entry, looked up): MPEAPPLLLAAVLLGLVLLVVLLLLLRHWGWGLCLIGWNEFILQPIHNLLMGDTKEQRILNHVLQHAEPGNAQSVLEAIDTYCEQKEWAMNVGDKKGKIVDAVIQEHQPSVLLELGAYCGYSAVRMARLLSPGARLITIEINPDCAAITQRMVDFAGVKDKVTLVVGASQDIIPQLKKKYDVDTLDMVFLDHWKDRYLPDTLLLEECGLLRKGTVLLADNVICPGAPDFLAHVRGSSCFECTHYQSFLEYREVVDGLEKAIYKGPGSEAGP

[2] = target: Guanidinoacetate N-methyltransferase (Homo sapiens) (UniProt Q14353); experiment: as above; conditions: MTase-Glo luminescence, SAH detection, recombinant enzyme; activity change, negative = inhibition: at 57.3 µM (top of the series) unless noted
[3] = target: Nicotinamide N-methyltransferase (Homo sapiens) (UniProt P40261); experiment: as above; conditions: MTase-Glo luminescence, SAH detection, recombinant enzyme; measured here: NNMT max response; stronger effect = lower value
Nicotinamide N-methyltransferase (Homo sapiens), sequence (P40261 whole entry, looked up): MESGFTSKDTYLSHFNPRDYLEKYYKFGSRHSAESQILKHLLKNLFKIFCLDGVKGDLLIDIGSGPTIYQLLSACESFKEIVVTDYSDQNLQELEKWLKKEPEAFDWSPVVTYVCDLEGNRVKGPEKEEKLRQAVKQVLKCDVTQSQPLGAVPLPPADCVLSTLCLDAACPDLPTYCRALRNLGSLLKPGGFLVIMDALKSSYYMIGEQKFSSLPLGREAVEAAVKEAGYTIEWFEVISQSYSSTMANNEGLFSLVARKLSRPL

[4] = target: Phenylethanolamine N-methyltransferase (Homo sapiens) (UniProt P11086); experiment: as above; conditions: MTase-Glo luminescence, SAH detection, recombinant enzyme; measured here: PNMT max response; stronger effect = lower value
Phenylethanolamine N-methyltransferase (Homo sapiens), sequence (P11086 whole entry, looked up): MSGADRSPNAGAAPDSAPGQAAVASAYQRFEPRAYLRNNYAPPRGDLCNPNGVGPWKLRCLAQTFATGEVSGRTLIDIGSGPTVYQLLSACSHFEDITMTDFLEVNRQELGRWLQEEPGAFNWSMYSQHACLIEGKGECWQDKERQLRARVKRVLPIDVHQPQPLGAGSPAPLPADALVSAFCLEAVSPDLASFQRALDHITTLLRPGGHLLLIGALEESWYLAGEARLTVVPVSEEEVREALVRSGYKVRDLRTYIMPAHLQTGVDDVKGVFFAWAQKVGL

[5] = Primary qHTS for small molecule stabilizers of the endoplasmic reticulum resident proteome: Secreted ER Calcium Modulated Protein (SERCaMP) assay (AID 1508630); also: % is scaled to controls: 0 for no effect and ±100 for the full control effect
In short: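 GLuc-SERCaMP-expressing SH-SY5Y cells, pretreated 16 h with compound, are challenged with thapsigargin to empty ER calcium stores; after 4 h, coelenterazine is added directly to the medium and luminescence is imaged.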

[6] = Primary qHTS for inhibitors of nuclear receptor binding SET domain protein 2 (NSD2) in an RCH-ACV wild type WT cells (2C) (AID 1645877); also: nearly all actives have a fitted effect of over 70% in size; also: potency is read from the fitted curve at half-maximal effect
[7] = target: Cytochrome P450 2C9 (Homo sapiens) (UniProt P11712); experiment: Cytochrome P450 family 2 subfamily C member 9 (CYP2C9) small molecule antagonists: luciferase biochemical (cell-free) qHTS assay (AID 1645842; active = well fitted curve in the direction sought with a large enough effect in the repeat runs; an effect the other way counts as inactive or inconclusive; also: nearly all actives have a fitted effect of over 55% in size; also: potency is read from the fitted curve at half-maximal effect)
Cytochrome P450 2C9 (Homo sapiens), sequence (P11712 whole entry, looked up): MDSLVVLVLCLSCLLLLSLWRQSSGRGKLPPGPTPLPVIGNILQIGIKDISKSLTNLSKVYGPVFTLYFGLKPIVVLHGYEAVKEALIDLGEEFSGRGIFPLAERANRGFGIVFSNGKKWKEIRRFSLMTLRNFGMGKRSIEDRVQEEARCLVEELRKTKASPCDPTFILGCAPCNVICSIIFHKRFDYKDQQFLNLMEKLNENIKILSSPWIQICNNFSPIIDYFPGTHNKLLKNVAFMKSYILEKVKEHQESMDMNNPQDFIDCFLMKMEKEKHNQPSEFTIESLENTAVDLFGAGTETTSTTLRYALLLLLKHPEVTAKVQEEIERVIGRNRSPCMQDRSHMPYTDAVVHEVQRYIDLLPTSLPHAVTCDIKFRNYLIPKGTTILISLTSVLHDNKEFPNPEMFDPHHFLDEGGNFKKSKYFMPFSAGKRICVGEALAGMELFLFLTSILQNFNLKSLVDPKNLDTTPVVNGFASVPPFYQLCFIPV
In short: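 Luminescence, after 20 min with luciferin detection reagent, reflected CYP2C9 turnover during a 1 h NADPH-driven reaction at 37C. Enzyme-substrate mix contained 0.4% bovine serum albumin and was preincubated with compound 10 min at room temperature.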

[8] = Primary qHTS for inhibitors of nuclear receptor binding SET domain protein 2 (NSD2) in an isogenic RCH-ACV NSD2 p.E1099K mutant (9B) (AID 1645876); also: nearly all actives have a fitted effect of over 70% in size; also: potency is read from the fitted curve at half-maximal effect
[9] = target: N-terminal Xaa-Pro-Lys N-methyltransferase 1 (Homo sapiens) (UniProt Q9BV86); experiment: Confirmatory qHTS for Inhibitors of N-terminal methyltransferase 1 (NTMT1): MTaseGlo Assay (AID 1645874); also: potency is read from the fitted curve at half-maximal effect; nearly all actives have a fitted effect of over 65% in size
N-terminal Xaa-Pro-Lys N-methyltransferase 1 (Homo sapiens), sequence (Q9BV86 whole entry, looked up): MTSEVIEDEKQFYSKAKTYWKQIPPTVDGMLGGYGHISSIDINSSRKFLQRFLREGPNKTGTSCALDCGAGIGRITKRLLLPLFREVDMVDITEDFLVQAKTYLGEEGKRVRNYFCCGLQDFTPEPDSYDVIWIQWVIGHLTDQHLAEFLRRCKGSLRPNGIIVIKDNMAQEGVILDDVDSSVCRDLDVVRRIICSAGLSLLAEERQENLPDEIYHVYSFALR
In short: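 Preincubation of NTMT1 (125 nM) plus SAM (100 uM) with test compounds lasted 15 min; methylation of 1 uM SPKRIA then proceeded 30 min in the dark at room temperature. Luciferase signal reported SAH produced.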

[10] = A High-Content qHTS Against Drug Library for the Identification of Small Molecules that Inhibit DYT1 Early Onset Primary Dystonia-Associated Cell Pathology (AID 1645839; calls by dose curve)
In short: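 Readout: %pathology, the punctate EGFP-TorsinA distribution from imaging, as the primary channel and cell count as the toxicity counterscreen. HEK293 Flp-In cells expressing delE TorsinA were induced with tetracycline and treated with compound for 48 h.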

[11] = NCATS anti-infectives library activity on HEK293 viability as a counter-qHTS vs the C. elegans viability qHTS (AID 1745854);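 also: HEK293 cells exposed to compounds for 24 hr before the viability read; % is scaled to controls: 0 for no effect and ±100 for the full control effect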
In short: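 HEK293 cells (1,500/well) exposed 24 hr at 37C to 1:5 titrations, up to 41.7 uM final; counter-screen to a C. elegans viability qHTS. Viability by CellTiter-Glo luminescence after 10 min at room temperature; digitonin as control.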

[12] = target: Cytochrome P450 2D6 (Homo sapiens) (UniProt P10635); experiment: Cytochrome P450 family 2 subfamily D member 6 (CYP2D6) small molecule antagonists: luciferase biochemical (cell-free) qHTS assay (AID 1645840; active = well fitted curve in the direction sought with a large enough effect in the repeat runs; an effect the other way counts as inactive or inconclusive; also: nearly all actives have a fitted effect of over 55% in size; also: potency is read from the fitted curve at half-maximal effect)
Cytochrome P450 2D6 (Homo sapiens), sequence (P10635 whole entry, looked up): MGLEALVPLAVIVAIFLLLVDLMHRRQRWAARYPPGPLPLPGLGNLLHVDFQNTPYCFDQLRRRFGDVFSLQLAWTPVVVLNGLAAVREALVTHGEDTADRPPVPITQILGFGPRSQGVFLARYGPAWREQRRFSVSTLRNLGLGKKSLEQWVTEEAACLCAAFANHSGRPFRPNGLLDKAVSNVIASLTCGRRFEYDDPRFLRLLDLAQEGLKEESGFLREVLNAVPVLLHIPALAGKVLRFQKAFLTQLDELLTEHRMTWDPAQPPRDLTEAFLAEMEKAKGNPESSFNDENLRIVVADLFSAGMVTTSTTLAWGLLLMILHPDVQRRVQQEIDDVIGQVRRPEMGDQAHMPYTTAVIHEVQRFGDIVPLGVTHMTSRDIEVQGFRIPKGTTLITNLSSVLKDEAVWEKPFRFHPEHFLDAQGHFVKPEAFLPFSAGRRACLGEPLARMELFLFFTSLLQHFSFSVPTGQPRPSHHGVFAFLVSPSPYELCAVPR
In short: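 P450-Glo luminescent screen: recombinant CYP2D6 enzyme–proluciferin substrate mix preincubated with compound 10 min at room temperature, then NADPH regeneration added for 1 h at room temperature. Detection reagent added for 20 min; luciferin light read as relative luminescence units.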

**Q.** Which outcome (Papain (Carica papaya)) does the source give for CC(C)(C)c1ccc(C(O)CCCN2CCC(C(O)(c3ccccc3)c3ccccc3)CC2)cc1 (stereo not given) here?
**A.** inactive

**Q.** With COc1ccc(Cc2nccc3cc(OC)c(OC)cc23)cc1OC as the compound, how does the outcome (Papain (Carica papaya)) read?
**A.** inactive

**Q.** And the activity [1]?
**A.** -10.8%

**Q.** What about the activity change, negative = inhibition [2] of the same compound?
**A.** -7.19%

**Q.** And the activity [3]?
**A.** -16.1%

**Q.** And the activity [4]?
**A.** -24.2%

**Q.** Which Potency [5] does the source give for O=c1cc(-c2ccccc2)oc2cc(O)c(O)c(O)c12 here?
**A.** inactive

**Q.** And the Potency [6]?
**A.** 23.5 µM (active)

**Q.** Which Potency [7] does the source give for C[C@@H]1CCN(C(=O)CC#N)C[C@H]1N(C)c1ncnc2[nH]ccc12 here?
**A.** inactive

**Q.** Which Potency [8] does the source give for O=C(NCc1ccccc1)c1csc(Nc2ccncn2)n1 here?
**A.** 11.8 µM (active)

**Q.** What about the Potency [6] of the same compound?
**A.** 9.34 µM (active) and 16.3 µM (active)

**Q.** With O=C(Nc1cc(Cl)cc2c1[nH]c1cnccc12)c1cccnc1 as the compound, how does the Potency [8] read?
**A.** inactive

**Q.** And the Potency [6]?
**A.** inactive

**Q.** Which results are given for O=C(Nc1ccccc1-c1cn2c(CN3CCNCC3)csc2n1)c1cnc2ccccc2n1?
**A.** Potency [9]: 33.9 µM (active); Potency [8]: 20.5 µM (active) and 7.42 µM (active); Potency [6]: 4.09 µM (active) and 6.61 µM (active); activity [1]: -38.1%; Potency [2]: 15.3 µM (active); activity [3]: -43.9%; activity [4]: -31.7%

**Q.** With NS(=O)(=O)c1cccc2c1C(=O)c1cccc(O)c1C2=O as the compound, how does the Potency [8] read?
**A.** 1.66 µM (active)

**Q.** And the Potency [6]?
**A.** 0.742 µM (active)

**Q.** Which results are given for COc1ccc2cccc(CCNC(C)=O)c2c1?
**A.** Potency [10]: inactive; Potency [8]: inactive

**Q.** With NC(=O)c1cccc2[nH]c(-c3ccc([C@H]4CCCN4)cc3F)nc12 as the compound, how does the Potency [8] read?
**A.** 14.8 µM (active)

**Q.** What about the Potency [6] of the same compound?
**A.** 10.5 µM (active)

**Q.** Which Potency [5] does the source give for NC(=O)[C@@H](CCC(F)(F)F)N(Cc1ccc(-c2ncon2)cc1F)S(=O)(=O)c1ccc(Cl)cc1 here?
**A.** inactive

**Q.** And the Potency [8]?
**A.** 23.5 µM (active)

**Q.** What about the outcome [11] of the same compound?
**A.** inactive

**Q.** Which Potency [8] does the source give for Oc1ccc(C2CCN(c3ccnc4ccccc34)CC2)cc1O here?
**A.** 13.2 µM (active)

**Q.** And the Potency [6]?
**A.** 11.8 µM (active)

**Q.** With CCc1ccc(C=C2SC(=S)NC2=O)cc1 as the compound, how does the Potency [5] read?
**A.** inactive

**Q.** And the activity [1]?
**A.** -2.96%

**Q.** And the activity change, negative = inhibition [2]?
**A.** -3.11%

**Q.** And the activity [3]?
**A.** -15.7%

**Q.** And the activity [4]?
**A.** -1.21%

**Q.** What does the source list for O=C(O)c1ccc(-c2c[nH]c3ncc(-c4ccccc4)cc23)cc1C1CCCC1?
**A.** Potency [8]: inactive; Potency [6]: 18.6 µM (active); outcome [11]: inactive

**Q.** Which Potency [12] does the source give for Cc1cccc(Nc2nc(-c3ccncc3)cs2)c1 here?
**A.** 0.849 µM (active)

**Q.** And the Potency [7]?
**A.** 0.268 µM (active)

**Q.** And the Potency [9]?
**A.** 2.82 µM (active)

**Q.** What about the Potency [8] of the same compound?
**A.** 10.3 µM (active) and 11.8 µM (active)

**Q.** And the activity [1]?
**A.** -88.1%

**Q.** And the Potency [2]?
**A.** 13.6 µM (active)

**Q.** What about the activity [3] of the same compound?
**A.** -73.8%

**Q.** And the activity [4]?
**A.** -88.3%

**Q.** For CN1CCN(CCOc2cc(OC3CCOCC3)c3c(Nc4c(Cl)ccc5c4OCO5)ncnc3c2)CC1, which Potency [5] is on record?
**A.** inactive

**Q.** And the Potency [8]?
**A.** 3.25 µM (active) and 2.63 µM (active)

**Q.** And the activity [1]?
**A.** -14.1%

**Q.** What about the activity change, negative = inhibition [2] of the same compound?
**A.** -0.0396%

**Q.** What about the activity [3] of the same compound?
**A.** -34.6%

**Q.** What about the activity [4] of the same compound?
**A.** -10.6%

**Q.** And the outcome [11]?
**A.** inactive

**Q.** Which Potency [8] does the source give for Cc1ccc(F)c(NC(=O)Nc2ccc(-c3cccc4[nH]nc(N)c34)cc2)c1 here?
**A.** 10.5 µM (active)

**Q.** And the Potency [6]?
**A.** 8.33 µM (active)

**Q.** Which Potency [10] does the source give for CN(C)c1cc(NC(=O)CNC(C)(C)C)c(O)c2c1C[C@@H]1C[C@H]3[C@H](N(C)C)C(=O)C(C(N)=O)=C(O)[C@@]3(O)C(=O)C1=C2O here?
**A.** inactive

**Q.** What about the Potency [7] of the same compound?
**A.** inactive

**Q.** Which results are given for O=C(O)CCc1nc(-c2ccccc2)c(-c2ccccc2)o1?
**A.** Potency [10]: inactive; Potency [12]: inactive; Potency [7]: inactive; outcome (Papain (Carica papaya)): inactive; Potency [8]: inactive; Potency [6]: inactive

**Q.** Which results are given for COCCOc1nc(-c2ccc(Cl)c(Cl)c2)n(-c2ccc(NC(=O)CCl)cc2)n1?
**A.** Potency [12]: 0.756 µM (active); Potency [7]: 4.77 µM (active); Potency [8]: 1.48 µM (active)

**Q.** For N#Cc1ccc(NC(=O)Nc2ccccc2Br)c2n[nH]nc12, which Potency [8] is on record?
**A.** inactive

**Q.** What about the Potency [6] of the same compound?
**A.** inactive

**Q.** Which Potency [12] does the source give for COc1ccc2cc(-c3nc(-c4ccc(S(C)=O)cc4)[nH]c3-c3ccncc3)ccc2c1 (stereo not given) here?
**A.** 3.38 µM (active)

**Q.** And the Potency [7]?
**A.** 3.38 µM (active)

**Q.** And the Potency [8]?
**A.** 23.5 µM (active) and 20.5 µM (active)

**Q.** What about the Potency [6] of the same compound?
**A.** 26.3 µM (active) and 20.5 µM (active)

**Q.** For C[C@H](NC(=O)C(=O)Nc1ccccc1C(C)(C)C)C(=O)N[C@@H](CC(=O)O)C(=O)COc1c(F)c(F)cc(F)c1F, which activity change, negative = cytotoxicity [11] is on record?
**A.** -18.7% [at 8.35 µM] (inactive)

**Q.** Which Potency [8] does the source give for NC(=O)c1ccc2nc(-c3ccc(Oc4ccc(Cl)cc4)cc3)[nH]c2c1 here?
**A.** 14.5 µM (active) and 23.1 µM (active)

**Q.** For CCn1cc(C(=O)O)c(=O)c2ccc(C)nc21, which Potency [10] is on record?
**A.** inactive

**Q.** And the Potency [12]?
**A.** inactive

**Q.** What about the outcome (Papain (Carica papaya)) of the same compound?
**A.** inactive

**Q.** Which outcome [11] does the source give for C=CCc1ccc(O)c(-c2ccc(O)c(CC=C)c2)c1 here?
**A.** inactive

**Q.** For O=c1cc(-c2ccccc2)oc2cc(O)cc(O)c12, which Potency [8] is on record?
**A.** 16.6 µM (active)

**Q.** And the Potency [6]?
**A.** 16.6 µM (active)

**Q.** For COc1ccc(-c2coc3cc(O)cc(O)c3c2=O)cc1, which Potency [8] is on record?
**A.** 18.6 µM (active)

**Q.** For O=C(O)Cc1cccc2ccccc12, which Potency [10] is on record?
**A.** inactive

**Q.** And the Potency [12]?
**A.** inactive

**Q.** And the Potency [7]?
**A.** inactive

**Q.** And the Potency [8]?
**A.** inactive

**Q.** What about the Potency [6] of the same compound?
**A.** inactive

**Q.** For Cc1cnc(C(=O)O)c[n+]1[O-], which Potency [12] is on record?
**A.** inactive

**Q.** What about the Potency [7] of the same compound?
**A.** inactive

**Q.** What about the Potency [8] of the same compound?
**A.** inactive
